A short description of assay [1]: Nuclear factor erythroid 2-related factor 2/antioxidant responsive element (Nrf2/ARE) small molecule agonists: qHTS cell viability counter screen in human keratinocytes (AID 1919968; active = well fitted curve in the direction sought with a large enough effect in the repeat runs; an effect the other way counts as inactive or inconclusive; also: nearly all actives have a fitted effect of over 55% in size; also: potency is read from the fitted curve at half-maximal effect). In a few lines: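 In human HaCaT keratinocytes stably expressing an ARE-driven luciferase, compound exposure lasted 23 h at 37 C under 5% CO2. Viable cells are quantified with a protease-based fluorogenic reagent (CellTiter-Fluor) read 1 h after addition.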

Assay [2] is described as follows: Nuclear factor erythroid 2-related factor 2/antioxidant responsive element (Nrf2/ARE) small molecule agonists: luciferase reporter gene qHTS assay in human keratinocytes (AID 1919969). Also: nearly all actives have a fitted effect of over 35% in size. For orientation: A reporter such as luciferase makes a cellular process visible.
The target of assay [3] is Gonadotropin-releasing hormone receptor (Homo sapiens) (UniProt P30968). The assay can be described thus: Human gonadotropin-releasing hormone receptor (GnRHR) small molecule agonists, calcium flux assay in GnRHR-HEK293 cells (AID 1920063). Also: nearly all actives have a fitted effect of over 35% in size. The essentials:
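Intracellular calcium rise is the read-out: engineered human GnRHR HEK293 cells, dye-loaded, are exposed to DMSO-dissolved compounds and fluorescence at Ex/Em 480/540 is tracked for 3 min.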
A general note: A change in cytosolic calcium serves as a functional read-out for many receptors and channels.

The target in assay [4] is KiSS-1 receptor (Homo sapiens) (UniProt Q969F8). Nature of the assay: Human kisspeptin (KISS1R) small molecule agonists, calcium flux assay in KISS1R-HEK293 cells (AID 1920064; active = well fitted curve in the direction sought with a large enough effect in the repeat runs; an effect the other way counts as inactive or inconclusive). The essentials: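 Concentration-response testing used 15 concentrations in triplicate on human KISS1R-expressing HEK293 cells. Calcium-dependent fluorescence (Ex/Em 480/540) was followed kinetically for 3 min after compound transfer.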
KiSS-1 receptor (Homo sapiens), sequence (Q969F8 whole entry, looked up): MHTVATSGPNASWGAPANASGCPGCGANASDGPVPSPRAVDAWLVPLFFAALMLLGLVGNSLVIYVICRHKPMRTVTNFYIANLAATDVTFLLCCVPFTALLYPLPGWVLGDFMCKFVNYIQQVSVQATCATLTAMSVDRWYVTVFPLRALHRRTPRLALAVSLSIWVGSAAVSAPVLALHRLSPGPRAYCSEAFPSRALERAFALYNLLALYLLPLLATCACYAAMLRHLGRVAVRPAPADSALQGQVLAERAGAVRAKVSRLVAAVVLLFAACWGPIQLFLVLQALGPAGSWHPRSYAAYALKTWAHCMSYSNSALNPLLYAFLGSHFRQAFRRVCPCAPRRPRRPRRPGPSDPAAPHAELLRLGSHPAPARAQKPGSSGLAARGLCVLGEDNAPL

Assay [5] is described as follows: G protein-coupled receptor (GPCR) small molecule agonists, calcium flux assay: HEK293 wild type cell line counter screen (AID 1920065). The essentials: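 Fluorescence intensity signals activation. After overnight (18 h) culture and a 1 h calcium dye load at 37 C, compounds are added by pin tool and the plate read at 480/540 nm for 3 min in 1 s steps.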
Assay [6] deals with 5-hydroxytryptamine receptor 2A (Homo sapiens) (UniProt P28223). Nature of the assay: 5-hydroxytryptamine receptor 2A (HTR2A) small molecule antagonists, cell-based qHTS assay (AID 1963586). Also: nearly all actives have a fitted effect of over 45% in size. The essentials: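 CHO cells stably expressing human HTR2A were plated for 18 h at 37 C, then loaded with calcium dye for 1 h. Compounds were preincubated 5 min at room temperature before DOI (4 nM solution) was added. Kinetic fluorescence was read for 3 min.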
5-hydroxytryptamine receptor 2A (Homo sapiens), sequence (P28223 whole entry, looked up): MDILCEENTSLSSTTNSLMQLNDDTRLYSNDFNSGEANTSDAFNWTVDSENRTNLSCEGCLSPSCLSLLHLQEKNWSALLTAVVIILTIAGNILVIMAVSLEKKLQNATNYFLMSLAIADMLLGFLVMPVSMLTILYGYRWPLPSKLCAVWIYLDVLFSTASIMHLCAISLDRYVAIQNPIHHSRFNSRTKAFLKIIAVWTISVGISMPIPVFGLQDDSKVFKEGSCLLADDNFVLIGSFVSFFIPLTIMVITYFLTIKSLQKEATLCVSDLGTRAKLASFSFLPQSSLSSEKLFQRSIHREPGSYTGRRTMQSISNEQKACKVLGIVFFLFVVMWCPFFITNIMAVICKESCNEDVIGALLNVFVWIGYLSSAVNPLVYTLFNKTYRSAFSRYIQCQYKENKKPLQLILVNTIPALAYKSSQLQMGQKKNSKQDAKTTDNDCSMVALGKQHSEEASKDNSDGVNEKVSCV

Assay [7] concerns the target Muscarinic acetylcholine receptor M1 (Homo sapiens) (UniProt P11229). Nature of the assay: Cholinergic receptor muscarinic 1 (CHRM1) small molecule antagonists, cell-based qHTS assay (AID 1963588). Also: nearly all actives have a fitted effect of over 40% in size. The essentials: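 Compounds were tested at 15 concentrations in three independent runs. Dye-loaded CHRM1-CHO cells were exposed 5 min at room temperature before stimulation by acetylcholine added at 50nM. Intracellular calcium was read kinetically on FDSS for 3 min.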
On the technique in general: Quantitative high-throughput screening tests each substance at several concentrations.

Assay [8] shares this target. Nature of the assay: Cholinergic receptor muscarinic 1 (CHRM1) small molecule agonists, cell-based qHTS assay (AID 1963589). Also: nearly all actives have a fitted effect of over 35% in size. The essentials:
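Fluorescent calcium dye reports M1 activation in stably transfected CHO cells. Compounds, 15 concentrations, added after 1 h dye loading at 37 C; kinetic reading at 1 sec intervals.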

The nature of assay [9]: cAMP Responsive Elements (CRE) small molecule agonists, cell-based qHTS assay (AID 1963590). The essentials: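 Compound exposure lasted 3 h at 37 C/5% CO2 in CRE-bla HEK 293T cells grown in assay medium with 10% dialyzed FBS and 25 mM HEPES. Reporter signal came from LiveBLAzer B/G FRET substrate, 2 h, room temperature.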
Assay [10] deals with Beta-2 adrenergic receptor (Homo sapiens) (UniProt P07550). The assay can be described thus: Adrenergic beta2 receptor (ADRB2) small molecule antagonists, cell-based qHTS assay (AID 1963592). Also: nearly all actives have a fitted effect of over 50% in size. Also: potency is read from the fitted curve at half-maximal effect. The essentials: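 Assay format: CHO-ADRB2 cells, 18-20hr seeding at 37C/5% CO2, then compound plus 1nM isoproterenol agonist mix for 0.5hr RT. Homogeneous time-resolved fluorescence cAMP detection after 1hr, expressed as 665/615 nm ratio.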
Beta-2 adrenergic receptor (Homo sapiens), sequence (P07550 whole entry, looked up): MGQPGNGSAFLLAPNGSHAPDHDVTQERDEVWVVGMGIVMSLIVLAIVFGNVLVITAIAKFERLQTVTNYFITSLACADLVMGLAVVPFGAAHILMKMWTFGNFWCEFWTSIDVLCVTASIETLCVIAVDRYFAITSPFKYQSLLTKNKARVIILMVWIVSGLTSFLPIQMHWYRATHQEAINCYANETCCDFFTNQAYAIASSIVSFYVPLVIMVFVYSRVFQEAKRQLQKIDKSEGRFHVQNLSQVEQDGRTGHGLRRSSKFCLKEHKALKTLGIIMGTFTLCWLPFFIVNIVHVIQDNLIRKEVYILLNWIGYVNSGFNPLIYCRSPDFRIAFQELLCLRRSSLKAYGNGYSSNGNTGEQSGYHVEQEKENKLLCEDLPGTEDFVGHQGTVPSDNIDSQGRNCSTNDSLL

Assay [11] shares this target. The assay can be described thus: Adrenergic beta2 receptor (ADRB2) small molecule agonists, cell-based qHTS assay (AID 1963593).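 Also: CHO cells stably overexpressing human ADRB2.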 The essentials: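 CHO cells stably over-expressing ADRB2 were plated overnight at 37C, then dosed with compounds plus a stimulation mix containing 100uM IBMX and 25uM Ro-20-1724 for 0.5hr at room temperature. cAMP was measured by HTRF competition, 1hr.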

Assay [12] deals with D(2) dopamine receptor (Homo sapiens) (UniProt P14416). The assay can be described thus: Dopamine D2 receptor (DRD2) small molecule agonists, cell-based qHTS assay (AID 1963594). Also: nearly all actives have a fitted effect of over 35% in size. The essentials:
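HEK293 cells stably expressing DRD2 were cultured 24 h at 37 C, then given Ro20-1724 (0.1 mM final) and compounds for 10 min at room temperature. NKH477 (200nM) was then added for 30 min. cAMP was read by HTRF.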

The target is the same in assay [13]. Nature of the assay: Dopamine D2 receptor (DRD2) small molecule antagonists, cell-based qHTS assay (AID 1963595; active = well fitted inhibition curve with a large enough effect in the signal ratio in the repeat runs, with a control signal flat; the % refers to the signal ratio). The essentials:
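Antagonist mode in DRD2-HEK293 cells: after compound addition with 0.1 mM Ro20-1724, cells received quinpirole (12 nM) and NKH477 (200 nM) for 30 min at room temperature; HTRF cAMP read after 1 h detection.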

Assay [14] is described as follows: p53 small molecule agonists, cell-based qHTS assay with rat liver microsomes: qHTS cell viability counter screen (AID 1963580). Also: nearly all actives have a fitted effect of over 45% in size. In a few lines:
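Counter screen for cytotoxicity under metabolic activation: rat liver microsomes and NADPH, 0.5 mg/mL final each, added with compounds to p53RE-bla HCT-116 cells; 16 h at 37 C, then ATP luminescence read.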

For assay [15], the target named is 5-hydroxytryptamine receptor 2A (Homo sapiens) (UniProt P28223). Nature of the assay: 5-hydroxytryptamine receptor 2A (HTR2A) small molecule agonists, cell-based qHTS assay (AID 1963587). Also: nearly all actives have a fitted effect of over 30% in size. The essentials:
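HTR2A-CHO cells, plated 18 h at 37 C/5% CO2, dye-loaded 1 h at 37 C; compounds in DMSO added by pin tool (agonist mode). Intracellular calcium flux read as kinetic fluorescence on FDSS over 2 min at 1 s intervals.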

A short description of assay [16]: p53 small molecule agonists, cell-based qHTS assay with human liver microsomes: qHTS cell viability counter screen (AID 1963579). Also: nearly all actives have a fitted effect of over 45% in size. The essentials:
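Metabolic activation used human liver microsomes and NADPH, both 0.5 mg/mL final, over 16 hours at 37 C on p53RE-bla cells (4,000/well). Cytotoxicity measured by CellTiter-Glo luminescence, 30 min at room temperature.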

The nature of assay [17]: p53 small molecule agonists, cell-based qHTS assay: qHTS cell viability counter screen (AID 1963581). Also: nearly all actives have a fitted effect of over 45% in size. In a few lines:
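Luminescence from CellTiter-Glo, reflecting ATP content, serves as the cytotoxicity measure; it is taken after the 2 h reporter substrate step in HCT-116 p53RE-bla cells dosed for 16 h at 37 C.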

A short description of assay [18]: p53 small molecule agonists, cell-based qHTS assay (AID 1963582; active = well fitted activation curve with a large enough effect in the signal ratio in the repeat runs, not every such curve was filed as active; the % refers to the signal ratio). The essentials: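 After plating, p53RE-bla cells sat 5 h in the incubator; compounds or DMSO vehicle were pinned in; a 16 h incubation at 37 C followed; FRET substrate was added and, 2 h later at RT, fluorescence was measured.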
Assay [19] in a line: cAMP Responsive Elements (CRE) small molecule antagonists, cell-based qHTS assay (AID 1963591; active = well fitted inhibition curve with a large enough effect in the signal ratio in the repeat runs, not every such curve was filed as active; the % refers to the signal ratio; also: potency is read from the fitted curve at half-maximal effect). The essentials: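 Stimulation used NKH477 at a final 0.25 uM for 3 h in compound-treated CRE-bla HEK293T cells, seeded 18 h beforehand. Reporter activity was measured with LiveBLAzer B/G FRET substrate after 2 h at room temperature.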

In PubChem BioAssay (Tox21) one finds Potency data, which are given here for 11 compounds.

Values without a mark were called inactive. Inconclusive results are not listed. Activity calls are given as the source filed them. Unless noted, calls follow the shape of the full dose curve.

D(2) dopamine receptor (Homo sapiens), sequence (P14416 whole entry, looked up): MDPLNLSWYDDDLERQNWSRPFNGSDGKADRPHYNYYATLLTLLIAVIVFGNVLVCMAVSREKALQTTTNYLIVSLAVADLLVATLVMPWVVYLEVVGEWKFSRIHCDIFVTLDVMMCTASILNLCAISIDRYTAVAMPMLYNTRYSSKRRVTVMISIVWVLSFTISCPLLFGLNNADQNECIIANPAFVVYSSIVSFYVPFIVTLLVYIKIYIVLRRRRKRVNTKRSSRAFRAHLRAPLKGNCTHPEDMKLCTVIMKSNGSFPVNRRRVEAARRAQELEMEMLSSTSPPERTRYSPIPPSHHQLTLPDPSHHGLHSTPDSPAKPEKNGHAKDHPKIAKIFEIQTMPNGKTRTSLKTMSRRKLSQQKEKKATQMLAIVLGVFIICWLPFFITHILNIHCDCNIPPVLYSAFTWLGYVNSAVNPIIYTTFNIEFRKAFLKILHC
Gonadotropin-releasing hormone receptor (Homo sapiens), sequence (P30968 whole entry, looked up): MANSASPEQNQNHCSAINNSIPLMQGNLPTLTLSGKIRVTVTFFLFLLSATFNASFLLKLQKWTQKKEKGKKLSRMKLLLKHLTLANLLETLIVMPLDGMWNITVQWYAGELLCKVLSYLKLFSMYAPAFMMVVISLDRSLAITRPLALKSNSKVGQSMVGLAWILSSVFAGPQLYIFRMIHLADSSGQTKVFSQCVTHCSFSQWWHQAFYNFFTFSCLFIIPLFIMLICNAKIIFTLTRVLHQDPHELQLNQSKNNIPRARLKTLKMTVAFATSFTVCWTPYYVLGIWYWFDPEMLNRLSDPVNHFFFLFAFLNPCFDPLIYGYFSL
Muscarinic acetylcholine receptor M1 (Homo sapiens), sequence (P11229 whole entry, looked up): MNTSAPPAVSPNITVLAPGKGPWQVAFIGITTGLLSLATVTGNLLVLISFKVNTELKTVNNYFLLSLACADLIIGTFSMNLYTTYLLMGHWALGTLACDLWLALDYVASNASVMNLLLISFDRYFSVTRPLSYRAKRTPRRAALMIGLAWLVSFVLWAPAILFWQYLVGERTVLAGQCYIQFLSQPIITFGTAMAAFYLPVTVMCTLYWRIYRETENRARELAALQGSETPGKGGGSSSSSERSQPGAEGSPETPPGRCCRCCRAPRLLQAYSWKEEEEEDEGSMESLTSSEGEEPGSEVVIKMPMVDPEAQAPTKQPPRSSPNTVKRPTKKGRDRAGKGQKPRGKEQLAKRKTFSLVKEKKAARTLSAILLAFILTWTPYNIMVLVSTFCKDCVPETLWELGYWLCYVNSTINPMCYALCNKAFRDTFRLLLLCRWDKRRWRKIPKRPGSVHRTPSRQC

For the compound `O=S(=O)(O)c1cc(O)ccc1O`, the Potency entry in assay [1], in [2], in assay [3], in assay [4], in assay [5] and in assay [6] was “inactive” in each case. Also, the Potency entry in assay [7], in assay [8], in assay [9], in assay [10], in assay [11] and in [12] was “inactive” in each case. For the same compound, in assay [13], the Potency entry is “inactive”.

On to `CC(=O)OCC(=O)[C@H]1CC[C@H]2[C@@H]3CCC4=CC(=O)CC[C@]4(C)[C@H]3CC[C@]12C`, for which the Potency result in assay [1], in [2], in assay [3], in assay [4], in [5] and in [14] was “inactive” each time. In addition, the Potency entry in assay [15], in [8], in assay [10], in [12] and in assay [13] was “inactive” in each case.

Take `CCC1(c2cnc[nH]2)Cc2ccccc2C1`: the Potency entry in [1], in [2], in assay [3], in [4], in assay [5] and in assay [6] was “inactive” throughout. For the same compound, the Potency result in assay [15], in assay [7], in assay [8], in assay [9], in [10] and in [12] was “inactive” throughout. Besides, the Potency result in [13] is “inactive”.

With `Nc1ccc(-c2ccc(F)cc2)cc1`, the Potency entry in [1], in assay [2], in assay [3], in [4], in assay [16] and in assay [14] was “inactive” in each case. The Potency entry in assay [17], in assay [18], in assay [15], in [7], in assay [8] and in assay [10] was “inactive” throughout. Also, the Potency entry in assay [12] and in [13] was “inactive” each time.

For the compound `CC(C)NCC(O)COc1ccc(CC(N)=O)cc1` (stereo not given), the Potency result in [1], in assay [2], in assay [3], in assay [4], in assay [5] and in assay [18] was “inactive” each time. The Potency result in assay [9], in assay [19], in assay [12] and in assay [13] was “inactive” in each case.

Regarding `CC1(C)[C@H](C(=O)O)N2C(=O)C[C@H]2S1(=O)=O`, the Potency entry in [1], in [2], in [3], in assay [4], in assay [5] and in [18] was “inactive” throughout. For the same compound, the Potency result in [9], in assay [10], in assay [12] and in [13] was “inactive” each time. The Potency in assay [19] was 1.33 µM (active).

Regarding `CC(C)OC(=O)c1cc(C(=O)OC(C)C)cc([N+](=O)[O-])c1`, the Potency result in assay [1], in assay [2], in assay [3], in assay [4], in assay [5] and in assay [14] was “inactive” in each case. Besides, the Potency entry in [6], in assay [15], in assay [7], in assay [8], in assay [12] and in assay [13] was “inactive” each time. Further, the Potency in assay [10] was 62.6 µM (active).

For the compound `CC(C)NC[C@@H](O)COc1ccc(CC(N)=O)cc1`, the Potency entry in assay [1], in [2], in assay [3], in assay [4], in assay [5] and in assay [18] was “inactive” in each case. The Potency result in [9], in [19], in assay [12] and in [13] was “inactive” each time.

Take `Cc1cc(C(C#N)c2ccc(Cl)cc2)c(Cl)cc1NC(=O)c1cc(I)cc(I)c1O` (stereo not given): in assay [1], the Potency is 29.8 µM (active). The Potency entry in assay [2], in assay [3], in [4], in assay [5], in [14] and in assay [10] was “inactive” throughout. In addition, the Potency entry in [12] and in assay [13] was “inactive” throughout.

Consider `CCOc1ccc2nc(N)sc2c1`, for which the Potency result in assay [1], in assay [2], in assay [3], in assay [4], in assay [5] and in assay [17] was “inactive” throughout. For the same compound, the Potency entry in assay [18], in [6], in assay [15], in assay [7], in assay [8] and in assay [9] was “inactive” in each case. In addition, the Potency result in [19], in assay [10] and in [13] was “inactive” each time.

As for `CC1=C(C(=O)O)N2C(=O)[C@@H](NC(=O)[C@H](N)c3ccccc3)[C@H]2SC1`, the Potency result in [1], in assay [2], in [3], in assay [4], in [5] and in assay [17] was “inactive” throughout. For the same compound, the Potency result in assay [18], in assay [9], in assay [19], in [10] and in assay [12] was “inactive” throughout.
